High-throughput results from PubChem.
FAS TE block = FAS thioesterase domain inhibitors, primary screen, biochemical, fluorescence intensity, uHTS. 360,000 tested, 0.67% active. recombinant FAS-TE, OMFH fluorogenic substrate, fluorescence endpoint. inhibition, % at 15 µM. Fatty acid synthase (Homo sapiens), P49327. AID 602261, 2012;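 active = compounds whose normalised, plate-corrected inhibition of enzyme fluorescence in the single-dose primary screen is 50% or more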;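 also: 0% = DMSO with enzyme and 100% = substrate without enzyme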
ADAM10 inh = human ADAM10 inhibitors, primary screen, biochemical, QFRET, HTS; inhibition, % at 7 µM; Disintegrin and metalloproteinase domain-containing protein 10 (Homo sapiens), O14672; recombinant ADAM10, EDANS/DABCYL FRET peptide cleavage, 3 h; 370,000 tested, 0.62% active;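 active = inhibition above a per-campaign cutoff equal to the mean of compounds falling between control-based bounds plus 3 SD, cut at about 20% in these data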;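 also: 0% = DMSO wells while the 100% control is not disclosed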
NR3A LBD binder = binders of NR3A ligand-binding domain, primary screen, biophysical, differential scanning fluorimetry, uHTS | Tm shift relative to glycine control, % at 25 µM | 340,000 tested, 2.5% active | NR3A LBD differential scanning fluorimetry, Tm shift; 0% = protein alone, 100% = glycine-bound protein;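 active = melting temperature shift of at least 10% of the positive control shift, at one fixed dose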
ADAM17 inh = ADAM17 inhibitors, primary screen, biochemical, QFRET. Disintegrin and metalloproteinase domain-containing protein 17 (Homo sapiens), P78536. recombinant ADAM17, EDANS/DABCYL FRET peptide cleavage. inhibition, % at 6.95 µM. 370,000 tested, 0.83% active. AID 720648, 2013;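 active = inhibition above the mean of compounds lying between control limits plus 3 SD, set per campaign, cut at about 8.5% in these data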;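 also: 0% = DMSO-only wells as the low control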
HGIII-sPLA2 inh = human group III sPLA2 inhibitors, primary screen, biochemical, QFRET, BODIPY PC-A2 liposome substrate; 370,000 tested, 0.56% active; inhibition, % at 12.2 µM; Group 3 secretory phospholipase A2 (Homo sapiens), Q9NZ20; QFRET BODIPY PC-A2 liposome hydrolysis, fluorescence; AID 743126, 2013;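 active = inhibition above mean plus 3 SD of compounds lying within the high and low control bounds, cut at about 19% in these data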;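 also: 0% = median of test compound wells and 100% = no enzyme DMSO wells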
Target sequence (Q9NZ20 whole entry, looked up): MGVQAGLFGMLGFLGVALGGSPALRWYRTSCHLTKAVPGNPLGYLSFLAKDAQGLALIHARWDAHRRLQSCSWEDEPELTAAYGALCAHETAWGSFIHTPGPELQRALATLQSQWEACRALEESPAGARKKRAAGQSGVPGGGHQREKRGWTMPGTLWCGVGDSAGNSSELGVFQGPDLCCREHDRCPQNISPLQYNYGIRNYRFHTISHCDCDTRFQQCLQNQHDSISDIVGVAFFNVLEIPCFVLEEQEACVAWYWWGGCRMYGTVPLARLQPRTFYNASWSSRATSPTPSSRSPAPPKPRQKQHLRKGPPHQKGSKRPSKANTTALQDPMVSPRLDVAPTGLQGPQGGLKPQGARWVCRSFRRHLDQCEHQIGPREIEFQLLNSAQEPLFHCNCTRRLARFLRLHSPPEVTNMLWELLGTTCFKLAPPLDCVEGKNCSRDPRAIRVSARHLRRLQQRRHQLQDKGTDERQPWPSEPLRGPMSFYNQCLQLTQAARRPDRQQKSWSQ
Starred values were filed as active, the others as inactive; i = inactive; . = no result shown. Hits are enriched below; roughly 4.3% of the tested compounds scored in any of these assays.

SMILES	FAS TE block	ADAM10 inh	NR3A LBD binder	ADAM17 inh	HGIII-sPLA2 inh
Cc1ccc(-n2c(SCc3cccc(F)c3)nc3sc4c(c3c2=O)CCCC4)cc1	.	5.8	.	-1.0	3.9
O=C(O)CN1C(=O)/C(=C\c2cccc(OCc3ccc(F)cc3)c2)SC1=S	-24.6	-0.1	8.6	-4.4	-38.1
Clc1ccc2c(c1)c1ccccc1n2CN1CCOCC1	5.1	5.2	-7.1	0.2	-15.2
O=S(=O)(CC1NCc2ccccc21)NC1CCCC1 (configuration not stated)	.	-6.2	.	-3.7	9.6
CN1CCN(C(=O)c2ccc(N3CCCC3=O)cc2)CC1	-5.9	-5.2	333.5*	-5.1	8.1
OCC1(Cc2ccc(F)cc2F)CCCN(CCCc2ccccc2)C1 (configuration not stated)	3.4	4.7	-2.0	0.1	-4.5
O=C(Cc1ccc(Cl)c(Cl)c1)NNC(=S)NCC1CCCO1 (configuration not stated)	2.7	-0.1	-3.6	-4.4	15.2
Cc1ccc(-c2nc(NC(=O)c3ccc(S(=O)(=O)N(CCC#N)CCC#N)cc3)sc2-c2ccccc2)cc1	4.5	1.7	10.3*	-0.7	3.3
O=C(NC1CCCCN(Cc2cccc(C(F)(F)F)c2)C1=O)C1C2CC3CC(C2)CC1C3 (configuration not stated)	.	3.3	.	2.8	2.1
O=C(NCCc1ccc(Cl)cc1)Nc1cccc(Cl)c1	37.4	17.1	20.5*	6.1	-22.0
Cc1cc(C)cc(NC(=O)CCNS(=O)(=O)c2cc(Br)cnc2N)c1	7.9	-3.5	12.5*	-2.6	-30.9
Cc1ccc2nc(SCC(=O)c3c[nH]c4ccccc34)[nH]c2c1	-9.5	3.6	14.8*	0.4	-35.8
COc1ccc(C2O[C@@H](C)[C@@H]3C(=O)N4CCc5c([nH]c6ccccc56)[C@@H]4C[C@@H]3N2C)cc1 (some centres not stated)	.	-315.1	.	-73.6	-1.6
O=C(O)CC(NC(=O)COc1ccccc1)c1cccc([N+](=O)[O-])c1 (configuration not stated)	0.0	5.5	-0.4	-4.8	-2.2
Cc1cc(C)cc(OC(C)CCN2CCC(C(O)(c3ccccc3)c3ccccc3)CC2)c1 (configuration not stated)	.	4.1	.	1.5	-15.3
c1ccc(CN2CCN(c3ncnc4sccc34)CC2)cc1	.	3.2	.	1.5	-0.4
COc1ccc(NC(=O)NCCc2cccc(Cl)c2)cc1OC	-4.4	0.5	16.1*	1.4	0.0
O=[N+]([O-])c1ccc(C(O)CNC(=S)Nc2ccccc2)cc1 (configuration not stated)	9.5	12.8	12.5*	1.7	5.2
COc1cc(/C=C2\SC(=N)N(c3ccc(F)cc3)C2=O)ccc1O	-5.0	-5.8	26.6*	-0.1	-28.6
CCOc1ccc(-c2c(C(=O)N/N=C/c3cccc(Br)c3)nnn2-c2nonc2N)cc1	-0.6	2.0	16.6*	6.2	-8.3
COC(=O)c1ccc(COc2ccccc2/C=C(\C#N)C(=O)Nc2c(C)cc(C)cc2C)cc1	35.9	-9.1	17.1*	-2.4	2.1
CC(C)c1ccc(-c2cc(C(=O)N3N=C(C(F)F)CC3(O)C(F)F)c3ccccc3n2)cc1 (configuration not stated)	38.4	-26.5	34.7*	-3.6	-20.2
COc1ccc(CN(CCN2CCOCC2)C(=O)c2cc(F)ccc2C)cc1OC	.	-7.0	.	0.2	-0.2
CCC(=O)Nc1ccc(NC(=O)c2ccc3ccccc3c2)cc1	-5.5	7.8	10.1*	3.1	-0.6
CCOc1ccc(-c2c(C(=O)N/N=C/c3ccc(O)cc3)nnn2-c2nonc2N)cc1	-3.7	5.3	8.4	-0.7	-23.1
SMILES	FAS TE block	ADAM10 inh	NR3A LBD binder	ADAM17 inh	HGIII-sPLA2 inh
O=C1c2c(-c3ccc(Br)cc3)noc2CCN1Cc1cn(Cc2cccnc2)nn1	.	-10.5	.	-5.8	-2.4
Cn1c(=O)c2cc(S(=O)(=O)N3CCN(c4ccccc4Cl)CC3)ccc2n(C)c1=O	.	-7.0	.	5.5	5.8
Nc1ccc2nc(-c3ccc(-c4nc5ccc(N)cc5[nH]4)cc3)[nH]c2c1	.	-24.5	17.9*	-11.6	18.6
O=C(N/N=C/c1cccc(O)c1)c1ccc(NC(=O)C2CCCCC2)cc1	1.4	2.6	10.1*	-4.1	-5.7
COc1ccc(-n2c(SCC(=O)Nc3ccccc3-c3ccccc3)nnc2-c2ccccc2)cc1	.	17.5	.	7.6	2.0
CCOC(=O)c1c(CSc2ccccc2)n(C)c2ccc(O)c(CN3CCOCC3)c12	-1.6	-0.9	14.1*	2.8	-15.7
CCOc1cc(/C=C2\C(=N)N3N=C(S(C)(=O)=O)SC3=NC2=O)ccc1OCCOc1cccc(OC)c1	8.6	-14.3	9.0	-6.1	-17.1
Cc1ccc(NC(=S)N(Cc2cccs2)Cc2cc3cccc(C)c3[nH]c2=O)cc1	43.8	-0.3	15.5*	2.1	-0.2
O=[N+]([O-])c1cccc2[nH]c(CNc3nc(N4CCOCC4)nc4c3ncn4-c3ccsc3)nc12	.	12.5	.	4.9	-8.9
O=[N+]([O-])c1ccc(Nc2c3ccccc3nc3ccccc23)cc1	27.5	i	5.4	-426.8	6.4
C[C@@H]1CN(c2ccc(N3CCNC[C@H]3C)cc2C#N)C[C@H](C)O1	.	-54.1	.	-10.7	5.0
O=C(N/N=C/c1cccc(Oc2ccccc2)c1)c1ccc(O)cc1O	7.7	-20.6	31.1*	-3.0	-19.0
COc1ccc2c(c1)c(CC(=O)Nc1cccc(S(N)(=O)=O)c1)c(C)n2C(=O)c1ccc(Cl)cc1	26.3	-1.8	22.9*	-4.8	-35.1
O=C(Nc1c(-c2ccc(C(F)(F)F)cc2)nc2ncccn12)C1CC1	.	i	.	-270.0	4.9
CCCCOc1ccc(/C=C2/Sc3ccccc3C2=O)cc1	18.6	-8.6	6.8	-4.6	-1.9
Cn1c(N)c(C(=O)COC(=O)/C=C/c2ccc(Cl)c(Cl)c2)c(=O)n(C)c1=O	4.8	-8.8	16.8*	-2.3	2.3
COc1ccc(C)cc1NC(=O)CNC(c1ccccc1)c1ccccc1	24.6	14.0	0.9	1.7	-6.3
COc1ccc(NC(=O)Nc2nnc(-c3ccncc3)s2)cc1	-0.7	-2.0	11.3*	-2.8	-5.9
Cc1nc(C(=O)N2CCOCC2)sc1C1(C)CC(c2ccccc2)=NO1 (configuration not stated)	-4.8	0.3	14.3*	0.0	0.8
O=C(O)c1cc(O)c2c(c1)[C@@H]([C@H]1c3cc(C(=O)O)cc(O)c3C(=O)c3c(O[C@@H]4O[C@H](CO)[C@@H](O)[C@H](O)[C@H]4O)cccc31)c1cccc(OC3O[C@H](CO)[C@@H](O)[C@H](O)[C@H]3O)c1C2=O (some centres not stated)	-0.4	-209.2	6.6	2.8	17.1
CC/C(=N\Nc1ccc([N+](=O)[O-])cc1[N+](=O)[O-])c1ccc(O)cc1	4.9	4.2	18.4*	-2.0	6.9
